According to PubChem BioAssay (NCATS):
Results filed as inconclusive are left out. The source made the active and inactive calls. Calls follow the shape of the dose curve; as a rule, active = well fitted curve in the direction sought with a large enough effect; inconclusive = small, poorly fitted or top-dose-only effect, or another doubt; inactive = no such curve, though single readings can be large; an effect the other way counts as inactive or inconclusive.

Tests used:
[1] = biological target: Glutaminase kidney isoform, mitochondrial (Homo sapiens) (UniProt O94925); experiment: qHTS for Inhibitors of Glutaminase (GLS): LOPAC Validation (AID 624146);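 also: glutamate product detected by oxidase and peroxidase coupled Amplex red fluorescence gain; series mostly up to about 46 µM; nearly all actives have a fitted effect of over 60% in size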
Chain of Glutaminase kidney isoform, mitochondrial (Homo sapiens) (O94925 whole entry, looked up, canonical isoform): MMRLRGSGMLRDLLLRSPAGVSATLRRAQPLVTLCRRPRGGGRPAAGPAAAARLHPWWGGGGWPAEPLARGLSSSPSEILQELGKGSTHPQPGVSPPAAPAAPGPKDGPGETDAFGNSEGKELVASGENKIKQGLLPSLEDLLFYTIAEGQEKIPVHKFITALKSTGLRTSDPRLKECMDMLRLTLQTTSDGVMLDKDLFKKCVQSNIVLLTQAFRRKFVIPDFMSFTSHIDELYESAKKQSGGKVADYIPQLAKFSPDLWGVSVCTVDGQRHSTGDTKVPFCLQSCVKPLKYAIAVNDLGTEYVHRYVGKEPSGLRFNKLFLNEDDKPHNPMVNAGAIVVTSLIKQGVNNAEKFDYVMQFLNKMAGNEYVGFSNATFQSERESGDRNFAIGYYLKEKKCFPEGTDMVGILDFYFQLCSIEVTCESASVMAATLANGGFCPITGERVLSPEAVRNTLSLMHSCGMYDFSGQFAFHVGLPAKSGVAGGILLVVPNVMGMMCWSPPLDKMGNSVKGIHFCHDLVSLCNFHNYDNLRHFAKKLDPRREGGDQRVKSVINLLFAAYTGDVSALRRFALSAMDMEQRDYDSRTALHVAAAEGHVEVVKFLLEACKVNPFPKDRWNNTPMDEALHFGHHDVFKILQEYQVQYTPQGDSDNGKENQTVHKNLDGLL
Summary of the method: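 Human kidney-isoform GLS in 45 mM KH2PO4 pH 8.2, 0.02% Tween-20, with compound, started with 1mM L-Glutamine (added stock). Glutamate oxidase/HRP/Amplex red coupled fluorescence read at start and after 30 min at RT.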

[2] = biological target: Glucagon-like peptide 1 receptor (Homo sapiens) (UniProt P43220); experiment: qHTS of GLP-1 Receptor Agonists: LOPAC Validation (AID 624148);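 also: higher luminescence signal means agonism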
Chain of Glucagon-like peptide 1 receptor (Homo sapiens) (P43220 whole entry, looked up): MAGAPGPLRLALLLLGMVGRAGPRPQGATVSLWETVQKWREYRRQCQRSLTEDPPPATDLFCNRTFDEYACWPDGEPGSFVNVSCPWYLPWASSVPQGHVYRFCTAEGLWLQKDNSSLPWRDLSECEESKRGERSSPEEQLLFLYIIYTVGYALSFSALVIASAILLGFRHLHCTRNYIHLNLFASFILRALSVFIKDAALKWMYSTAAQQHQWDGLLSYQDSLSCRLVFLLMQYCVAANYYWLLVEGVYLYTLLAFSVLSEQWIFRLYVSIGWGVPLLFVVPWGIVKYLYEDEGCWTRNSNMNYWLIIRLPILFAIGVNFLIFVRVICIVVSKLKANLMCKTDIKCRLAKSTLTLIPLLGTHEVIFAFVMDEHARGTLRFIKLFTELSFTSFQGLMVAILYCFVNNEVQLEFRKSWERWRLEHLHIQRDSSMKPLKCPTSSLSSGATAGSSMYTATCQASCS
Summary of the method: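 HEK293 cells stably co-expressing a cAMP-responsive luciferase reporter and a hypersensitive GLP-1R were plated 12 h at 37 °C and exposed to compounds for 4-6 hr at 37 °C, 5% CO2. Luminescence was read 12 min after adding detection reagent.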

[3] = qHTS of Nrf2 Activators: LOPAC Validation (AID 624149)
Summary of the method: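 Following overnight seeding in 5% FBS OPTI-MEM, AREc32_Fluc cells receive compounds for a 24 hr incubation at 37 deg C with 5% CO2. Steady-Glo is added, and after 30 min at RT luminescence is recorded.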

[4] = HTS Assay for Allosteric Antagonists of the Human D2 Dopamine Receptor: Hit Validation in HTRF (AID 624455);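 also: stable D1 dopamine receptor cell line scored for blocking the D1 response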
Summary of the method: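 Validation of hits used D1 receptor stably expressed in cells with HTRF detection of response inhibition; origin screen measured calcium flux following EC80 dopamine in a force-coupled, inducible Hek293 Trex D2 cell line.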

[5] = qHTS of Trypanosoma Brucei Inhibitors: LOPAC Validation (AID 624147)
Summary of the method: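 T. brucei PYK with substrate was exposed to pin-transferred compounds across a concentration series, then started with 130 uM ADP (final). After 45 min at room temperature, Kinase-Glo Plus luminescence was read, normalized and curve-fitted.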

Measured: Potency

O=C1NC(=O)/C(=C/c2ccc3nccnc3c2)S1
not listed: [5]
inactive: all other assays above

CCCCN1CCC(n2c(=O)[nH]c3ccccc32)CC1
inactive: all assays above

Nc1nc(Cl)nc2c1ncn2[C@@H]1O[C@H](COP(=O)(O)OP(=O)(O)OP(=O)(O)O)[C@@H](O)[C@H]1O
inactive: [1] | [2] | [3]

NCCNC(=O)c1ncsc1-c1cccc(F)c1
not listed: [5]
inactive: all other assays above

NC(=S)c1ccc[n+]([C@@H]2O[C@@H](COP(=O)([O-])OP(=O)(O)OC[C@H]3O[C@@H](n4cnc5c(N)ncnc54)[C@H](OP(=O)(O)O)[C@@H]3O)C(O)C2O)c1 (some centres not stated)
not listed: [3]
inactive: all other assays above

CNc1ncnc2c1ncn2[C@@H]1O[C@H](CO)[C@@H](O)[C@H]1O
inactive: all assays above

NCC1OC(O[C@H]2[C@H](O)[C@@H](OC3C(O)C(N)CC(N)C3OC3OC(CO)C(O)C(O)C3N)O[C@@H]2CO)C(N)C(O)C1O (some centres not stated)
inactive: [1] | [2] | [4]

CN(C)CCCO[C@@H]1[C@H]2OC(C)(C)O[C@H]2O[C@@H]1[C@H](O)CO
not listed: [5]
inactive: all other assays above
